Screening results from PubChem.
The list is not random: actives were taken first. Their share in the collection is about 3.3%.
Mcl1-Bid inh: Mcl-1/Bid interaction inhibition; Q07820; TR-FRET Mcl-1/Bid-Dy647 peptide binding, 1536-well; inhibition, % at 21.7 µM; actives 0.97% (n = 220,000); AID 1021;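 active means compounds that cut the binding signal by more than half at the single screening dose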;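 further: His-tagged Mcl-1 with europium anti-His antibody binding Bid BH3 peptide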
Target sequence (Q07820 whole entry, looked up): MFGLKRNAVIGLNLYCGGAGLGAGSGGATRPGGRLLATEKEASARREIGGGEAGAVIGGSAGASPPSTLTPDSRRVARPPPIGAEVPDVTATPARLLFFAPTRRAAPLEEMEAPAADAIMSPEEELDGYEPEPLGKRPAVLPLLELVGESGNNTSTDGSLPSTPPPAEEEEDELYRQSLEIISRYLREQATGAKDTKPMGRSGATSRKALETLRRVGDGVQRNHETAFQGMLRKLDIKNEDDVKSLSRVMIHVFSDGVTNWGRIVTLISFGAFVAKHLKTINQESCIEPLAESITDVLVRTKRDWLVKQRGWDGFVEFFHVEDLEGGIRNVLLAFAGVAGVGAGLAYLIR
eIF4E-4G inh: blocks eIF4E binding to eIF4G; TR-FRET eIF4E-eIF4GI(517-606) binding, 2 h; P63073+Q04637; actives 0.37% (n = 220,000); inhibition, % at 21.7 µM
Mcl-1 Bim block: disrupts Bim peptide binding to human Mcl-1; Q07820; Bead-based flow cytometry, Bim peptide-Mcl-1 binding; inhibition, % at 10 µM; actives 0.1% (n = 190,000); AID 1009; in the data active means inhibition above about 40%
Mcl1-Noxa inh: disrupts binding of human Mcl-1 to Noxa peptide; Q07820; TR-FRET Mcl-1/Noxa peptide binding, 2 h; inhibition, % at 21.7 µM; actives 1.5% (n = 220,000); AID 1022;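 active means compounds that cut the protein-peptide binding signal by more than 50% relative to plate controls in a single-dose test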;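 further: His-tagged Mcl-1 with rhodamine Noxa BH3 peptide and terbium anti-His antibody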
NCF1 inh: blocks human p47phox regulatory protein of NADPH oxidases; inhibition, % at 24.7 µM; actives 0.53% (n = 220,000); P14598; p47phox/p22phox peptide binding, fluorescence polarization, 2 h
14-3-3 Bad inh: disrupts binding of bovine 14-3-3 zeta to phospho-Bad peptide | P63103 | TR-FRET 14-3-3zeta/Dy647-pBad peptide displacement, 1 h | inhibition, % at 21.7 µM | actives 0.71% (n = 220,000);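 active means inhibition above about 70%, limit read from the data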
Target sequence (P63103 whole entry, looked up): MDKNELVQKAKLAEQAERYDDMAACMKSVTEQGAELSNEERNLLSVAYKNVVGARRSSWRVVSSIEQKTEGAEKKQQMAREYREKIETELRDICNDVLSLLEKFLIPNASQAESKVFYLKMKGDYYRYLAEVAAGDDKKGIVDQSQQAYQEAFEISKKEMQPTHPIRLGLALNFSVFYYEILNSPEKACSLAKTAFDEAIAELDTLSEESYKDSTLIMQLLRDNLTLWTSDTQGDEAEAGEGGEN
Numbers stand for hits; n = inactive; x = no result given; [ ] = remark or other dose.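 How the source made its calls, unless noted: active means inhibition above about 30% (limit read from the data); inactive means the rest.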

SMILES | Mcl1-Bid inh | eIF4E-4G inh | Mcl-1 Bim block | Mcl1-Noxa inh | NCF1 inh | 14-3-3 Bad inh
O=C(N[C@H](C(=O)O)c1ccccc1)C1CCC(Cn2cnc3ccccc3c2=O)CC1 (some centres undefined) | n | n | x | n | n | n
Cc1cccc(N(C)S(=O)(=O)c2ccc3[nH]cc(C(=O)N4CCOCC4)c(=O)c3c2)c1 | 50.6 | n | n | n | n | n
O=C(NNC(=O)c1ccccc1Cl)c1ccco1 | n | n | x | n | n | n
O=C(CCC1CCCCC1)NCc1ccc(F)cc1 | n | n | n | n | n | n
CCOCCCNC1=C(Cl)C(=O)c2ccccc2C1=O | n | n | x | 63.9 | n | n
Cc1cc(=O)[nH]c(SCC(=O)c2ccc3c(c2)NC(=O)CO3)n1 | 97 | n | x | n | n | n
Cc1ccc(NC(=S)N(Cc2cccs2)Cc2cc3cccc(C)c3[nH]c2=O)cc1 | n | n | n | n | n | n
Cc1c(-n2c(SCC(=O)NC(C)C)nc3ccccc3c2=O)c(=O)n(-c2ccccc2)n1C | n | n | n | n | n | n
CN(CCOc1ccccc1)CC(=O)Nc1cccc(Br)c1 | n | n | n | n | n | 73.5
CCOc1ncccc1C(=O)N1CCN(c2cc(Cl)ccc2C)CC1 | n | n | n | n | n | n
Nc1cc(=O)[nH]c(N2CCN(c3ccccc3)CC2)n1 | n | n | n | n | n | n
COc1ccc(CCNC(=O)c2ccc(CNS(=O)(=O)c3cccc(Cl)c3)cc2)cc1OC | n | n | n | n | n | n
CN1CCN(c2ccc(Cl)cc2NC(=O)/C=C/c2ccc(F)cc2)CC1 | n | n | n | n | n | n
O=C(O)c1cccc(Nc2cc(Cl)c3nonc3c2[N+](=O)[O-])c1 | n | n | n | n | n | n
CC(C)=CCCC1(C)C=Cc2c(c(C)cc3c2[nH]c2cc(O)ccc23)O1 (centres undefined) | n | n | x | n | n | n
O=C(/C=C/c1cccc(Br)c1)N1CCN(c2cccc(C(F)(F)F)c2)CC1 | n | n | n | n | n | n
Cc1cc(C)cc(Oc2coc3cc(OC(=O)c4cccnc4)ccc3c2=O)c1 | n | n | n | n | n | n
COc1ccc(/C=N/NC(=O)c2ccc(COc3cccc4cccnc34)cc2)cc1O | n | n | x | 50.7 | n | n
O=C(c1ccncc1)N1CCN(c2cccc(C(F)(F)F)c2)CC1 | n | n | n | 57 | n | n
CCc1nn2cc(C(=O)c3cc(C)ccc3O)cnc2c1-c1ccc(F)cc1 | n | n | 42 | n | n | n
CC(C)C(c1nnnn1Cc1ccc(F)cc1)N1CCN(C2CCCC2)CC1 (centres undefined) | n | n | n | n | n | n
COc1ccc(S(=O)(=O)N2CCC(C(=O)NCc3cccc(OC)c3)CC2)cc1 | n | 47.5 | n | n | n | n
CCc1c(C)sc(NC(=O)OC)c1C(N)=O | n | n | n | n | n | n
O=C1C(c2c(O)[nH]c3ccccc23)=Nc2ccccc21 | n | n | n | n | 93 | n
N/C(=N\OC(=O)COc1ccc2ccccc2c1)c1ccncc1 | n | n | n | n | n | n
SMILES | Mcl1-Bid inh | eIF4E-4G inh | Mcl-1 Bim block | Mcl1-Noxa inh | NCF1 inh | 14-3-3 Bad inh
O=[N+]([O-])c1ccc(NC(=S)NCCc2ccc(F)cc2)cc1 | n | n | n | 52 | n | n
COc1ccccc1/C=C\C(=O)NCC(=O)N/N=C(\C)Cc1ccccc1 | n | n | x | n | n | n
COc1ccc(-c2nc3ccccc3c(=O)n2CCOc2cccc(C)c2C)cc1 | 95 | n | n | n | n | n
O=[N+]([O-])c1ccc([N+](=O)[O-])c(Nc2ccc(N3CCOCC3)cc2)c1 | n | n | n | n | n | n
CCCC(c1nnnn1Cc1ccc(OC)cc1)N1CCC(C(N)=O)CC1 (centres undefined) | n | n | n | n | n | 75
CN(C)c1ccc(/C=N\NC(=O)c2cccc3cc[nH]c23)cc1 | n | n | x | n | n | n
O=C(CN1CCN(c2ccc(O)cc2)CC1)NC(=O)NCc1ccco1 | n | n | n | 51.6 | n | n
CCNc1ccc(Br)cc(C(=O)/C=C/c2ccc(Cl)cc2Cl)c1=O | n | n | n | 96 | n | n
Cc1cccc(NS(=O)(=O)c2cc(C(=O)N3CCOCC3)ccc2Cl)c1 | n | n | n | n | n | n
O=C(/C=C/c1ccncc1)c1cc(Cl)ccc1O | n | n | x | n | n | n
O=C(N1CCCCC1)N1CCN(S(=O)(=O)c2ccc(Cl)cc2)CC1 | n | n | n | n | n | n
CCN(CC)c1ccc(C=Nc2ccccc2)c(O)c1 | n | n | n | n | n | n
COc1ccc(C2N(c3ccc4c(c3)OCCO4)C(=O)C2(F)F)cc1OC (centres undefined) | n | n | x | n | n | n
CN(C)/C=C1\SC(=S)N(N2C(=O)C3C4C=CC(C4)C3C2=O)C1=O (centres undefined) | n | n | n | n | n | n
Oc1cc2c(cc1O)[C@@H](c1ccccc1)CNCC2 | n | n | n | 67 | n | n
CCOC(=O)C1CCCN(c2c(N3CCN(c4cccc(Cl)c4)CC3)c(=O)c2=O)C1 (centres undefined) | 86 | n | n | n | n | n
COc1ccccc1-c1nn2c(-c3ccco3)nnc2s1 | n | n | n | n | n | 88.8
COc1cc(NS(=O)(=O)c2ccc(C)cc2)ccc1-n1cnnn1 | n | n | n | n | 53 | n
COc1ccc2oc(=O)c(-c3nnc(NCc4ccco4)s3)cc2c1 | 65 | n | n | n | n | n
CCN(CC)c1ccc(C(=O)OCC(=O)Nc2ccc3[nH]c(=O)[nH]c3c2)cc1 | n | n | n | 55 | n | n
COc1ccc(/C=c2\s/c(=C\C(=O)C(C)(C)C)[nH]c2=O)cc1O | n | n | x | 58 | n | n
CCC(=O)NC(=S)Nc1ccc(NC(=O)c2ccc([N+](=O)[O-])cc2)cc1 | n | 56[fluorescence artefact?] | n | n | n | n
O=C(O)CC1(CC(=O)Nc2ccc(Oc3cccc(C(F)(F)F)c3)nc2)CCCC1 | n | n | x | n | n | n
COc1ccc(Cc2n[nH]c(=S)n(N)c2=O)cc1 | n | n | n | n | n | n
Clc1ccccc1CN1CCc2sccc2C1 | 88 | n | n | n | n | n
SMILES | Mcl1-Bid inh | eIF4E-4G inh | Mcl-1 Bim block | Mcl1-Noxa inh | NCF1 inh | 14-3-3 Bad inh
Cc1cc(C)c(OCC(=O)Nc2nnc(-c3ccco3)o2)c(C)c1 | n | n | n | n | n | n
Cc1cccc(NC(=O)CN2C(=O)N/C(=C/c3ccc(C)o3)C2=O)c1 | n | n | n | 85 | n | n
Cc1nc(NC(=O)/C=C/c2ccco2)sc1C | n | n | n | 58 | n | n
COc1ccc(/C=C/C(=O)c2ccc(OC)cc2OC)cc1 | n | n | n | n | n | n
COc1cc(/C=N/NC(=O)Cn2ccc(C(F)(F)F)n2)cc(OC)c1OC | n | n | n | n | n | n
CC(C)(C)NC(=O)COc1ccc(CNn2nnnc2N)cc1 | n | n | n | n | 56 | n
